# Data published in a collection of fitness landscapes (doi:10.1016/j.celrep.2020.107928).
# In all, about 81,000 sequences were measured (“one-hybrid fitness for binding NBS DNA”: median about -0.1, highest 2% from about 0.36 on). Only a selection was taken, and the highest values are over-represented in it overall.
# B1: Caulobacter ParB omega fusion; a variant is named by its letters at X, in order, B8GW30 (parent)
# chain: MESVVVGEPGMSEGRRGLGRGLSALLGEVDAAPAQAPGEQLGGSREAPIEILQRNPDQPRRTFREEDLEDLSNSIREKGVLQPILVRPSPDTAGEYQIVAGERAWRAAQRAGLKTVPIMVRELDDLAVLEIGIIENVQRADLNVLEEALSYKVLMEKFERTQENIAQTIGKSXSHVANXMRLLXLPDEVQSYLVSGELTAXHARAIAAAADPVALAKQIIEGGLSVRETEALARKAPNLSAGKSKGGRPPRVKDTDTQALESDLSSVLGLDVSIDHRGSTGTLTITYATLEQLDDLCNRLTRGI
# Variants of: B1
# Assay: one-hybrid fitness for binding NBS DNA (the Noc-binding site; scaled: cognate 1, non-cognate 0); higher = stronger binding
# Details: with NBS DNA site
# In short: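 Caulobacter ParB libraries with four specificity codons randomised were screened by bacterial one-hybrid selection in the E. coli USO strain, using a HIS3 reporter whose site lies 19 bp from the promoter. Selection ran for 48 hours at 37°C on M9 lacking histidine, with 0.1 mM IPTG and 5 mM 3-AT. Plasmids were Illumina-sequenced before and after selection, three replicate libraries were pooled, and variants with under 10 reads were dropped. Fitness is the log change in each variant's read ratio to wild type, rescaled against the cognate and non-cognate sites.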
row,Variant,one-hybrid fitness for binding NBS DNA
1,FTQR,≤ 0.2
2,PCEF,≤ 0.2
3,PQIS,≤ 0.2
4,NIFS,≤ 0.2
5,NWPM,≤ 0.2
6,QHVW,≤ 0.2
7,NGRT,≤ 0.2
8,SSRN,≤ 0.2
9,GTQF,≤ 0.2
10,RRRN,0.618
11,RRIC,0.399
12,RCIC,≤ 0.2
13,RRIH,0.338
14,RRYN,0.26
15,RCRN,0.23
16,RRES,0.578
17,RREN,≤ 0.2
18,RCES,0.207
19,RRIS,0.661
20,RRIN,0.206
21,RRPC,0.249
22,NKTG,≤ 0.2
23,YEAN,≤ 0.2
24,WTTS,≤ 0.2
25,MTMK,≤ 0.2

row,Variant,one-hybrid fitness for binding NBS DNA
1,HRPA,≤ 0.2
2,GPSL,≤ 0.2
3,CRYG,≤ 0.2
4,RPYS,≤ 0.2
5,RRPS,0.568
6,RRRP,0.283
7,RRYD,≤ 0.2
8,RRPN,≤ 0.2
9,RRPD,≤ 0.2
10,RRRS,0.74
11,RRRD,0.202
12,RRYS,0.661
13,VRHA,≤ 0.2
14,LNEM,≤ 0.2
15,ADCG,≤ 0.2
16,SSQM,≤ 0.2
17,DSAV,≤ 0.2
18,PELK,≤ 0.2
19,STQD,≤ 0.2
20,GVGA,≤ 0.2
21,SIFQ,≤ 0.2
22,KRTP,≤ 0.2
23,KRTT,0.583
24,KRTN,≤ 0.2
25,KCTR,≤ 0.2

row,Variant,one-hybrid fitness for binding NBS DNA
1,KPTR,≤ 0.2
2,KRTR,0.563
3,KRTS,0.448
4,KCTT,≤ 0.2
5,NRTT,≤ 0.2
6,EFMG,≤ 0.2
7,NTNM,≤ 0.2
8,VSAH,≤ 0.2
9,AAKR,0.205
10,NKSI,≤ 0.2
11,GMFR,≤ 0.2
12,SFAG,≤ 0.2
13,TRHN,≤ 0.2
14,TRYR,0.301
15,TRDR,≤ 0.2
16,TRHR,0.409
17,TRNR,0.466
18,TCHR,≤ 0.2
19,TRRR,0.682
20,ARGR,≤ 0.2
21,TCNR,≤ 0.2
22,TCGR,≤ 0.2
23,TRGR,0.389
24,TCRR,0.333
25,RYPE,≤ 0.2

row,Variant,one-hybrid fitness for binding NBS DNA
1,FLFY,≤ 0.2
2,CVRG,≤ 0.2
3,MMMT,≤ 0.2
4,PQRS,≤ 0.2
5,PARP,≤ 0.2
6,AWAT,≤ 0.2
7,NMTI,≤ 0.2
8,LVAP,≤ 0.2
9,RIWD,≤ 0.2
10,RIND,≤ 0.2
11,RIIS,≤ 0.2
12,RIDS,≤ 0.2
13,RIWS,0.397
14,RIRP,≤ 0.2
15,RIWP,≤ 0.2
16,RIRS,0.56
17,RIYS,0.413
18,RIFS,0.214
19,RIRD,≤ 0.2
20,RINS,0.445
21,DTYS,≤ 0.2
22,SANL,≤ 0.2
23,RGWI,≤ 0.2
